# According to ChEMBL document CHEMBL1961873, “Compounds: GSK PKIS; Assays: Nanosyn kinase panel” (2012):
# “And” between values parts separate entries of the source, which are not always exact repeats. Equal entries are not always repeated.
# Legend:
# [1] = target: T1, Inhibitor of nuclear factor kappa-B kinase subunit epsilon (Homo sapiens) (UniProt Q14164); settings: at 1 µM;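 further: reported values are averaged percent inhibition figures against human IKKε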
# T1 sequence (whole entry): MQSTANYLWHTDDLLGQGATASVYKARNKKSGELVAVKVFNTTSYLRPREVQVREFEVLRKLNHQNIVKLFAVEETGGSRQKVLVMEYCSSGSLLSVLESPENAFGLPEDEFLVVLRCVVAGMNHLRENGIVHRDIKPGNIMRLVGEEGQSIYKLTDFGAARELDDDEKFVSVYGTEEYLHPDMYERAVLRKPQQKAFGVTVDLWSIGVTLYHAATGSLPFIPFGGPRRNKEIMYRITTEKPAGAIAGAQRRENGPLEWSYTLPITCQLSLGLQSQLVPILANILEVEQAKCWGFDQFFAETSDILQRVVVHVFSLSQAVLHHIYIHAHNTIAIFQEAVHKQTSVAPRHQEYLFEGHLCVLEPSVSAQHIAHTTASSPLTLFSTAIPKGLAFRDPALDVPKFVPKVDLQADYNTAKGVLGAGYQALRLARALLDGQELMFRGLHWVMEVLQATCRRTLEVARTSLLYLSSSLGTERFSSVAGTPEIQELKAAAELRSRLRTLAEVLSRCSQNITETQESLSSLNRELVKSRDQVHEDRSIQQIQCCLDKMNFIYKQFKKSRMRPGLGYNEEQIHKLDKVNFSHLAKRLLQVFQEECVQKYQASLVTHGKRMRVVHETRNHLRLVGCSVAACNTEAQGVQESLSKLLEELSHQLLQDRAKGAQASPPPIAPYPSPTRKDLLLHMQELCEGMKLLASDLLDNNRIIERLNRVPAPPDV
# [2] = target: T2, Serine/threonine-protein kinase Nek1 (Homo sapiens) (UniProt Q96PY6); settings: at 0.1 µM
# T2 sequence (whole entry): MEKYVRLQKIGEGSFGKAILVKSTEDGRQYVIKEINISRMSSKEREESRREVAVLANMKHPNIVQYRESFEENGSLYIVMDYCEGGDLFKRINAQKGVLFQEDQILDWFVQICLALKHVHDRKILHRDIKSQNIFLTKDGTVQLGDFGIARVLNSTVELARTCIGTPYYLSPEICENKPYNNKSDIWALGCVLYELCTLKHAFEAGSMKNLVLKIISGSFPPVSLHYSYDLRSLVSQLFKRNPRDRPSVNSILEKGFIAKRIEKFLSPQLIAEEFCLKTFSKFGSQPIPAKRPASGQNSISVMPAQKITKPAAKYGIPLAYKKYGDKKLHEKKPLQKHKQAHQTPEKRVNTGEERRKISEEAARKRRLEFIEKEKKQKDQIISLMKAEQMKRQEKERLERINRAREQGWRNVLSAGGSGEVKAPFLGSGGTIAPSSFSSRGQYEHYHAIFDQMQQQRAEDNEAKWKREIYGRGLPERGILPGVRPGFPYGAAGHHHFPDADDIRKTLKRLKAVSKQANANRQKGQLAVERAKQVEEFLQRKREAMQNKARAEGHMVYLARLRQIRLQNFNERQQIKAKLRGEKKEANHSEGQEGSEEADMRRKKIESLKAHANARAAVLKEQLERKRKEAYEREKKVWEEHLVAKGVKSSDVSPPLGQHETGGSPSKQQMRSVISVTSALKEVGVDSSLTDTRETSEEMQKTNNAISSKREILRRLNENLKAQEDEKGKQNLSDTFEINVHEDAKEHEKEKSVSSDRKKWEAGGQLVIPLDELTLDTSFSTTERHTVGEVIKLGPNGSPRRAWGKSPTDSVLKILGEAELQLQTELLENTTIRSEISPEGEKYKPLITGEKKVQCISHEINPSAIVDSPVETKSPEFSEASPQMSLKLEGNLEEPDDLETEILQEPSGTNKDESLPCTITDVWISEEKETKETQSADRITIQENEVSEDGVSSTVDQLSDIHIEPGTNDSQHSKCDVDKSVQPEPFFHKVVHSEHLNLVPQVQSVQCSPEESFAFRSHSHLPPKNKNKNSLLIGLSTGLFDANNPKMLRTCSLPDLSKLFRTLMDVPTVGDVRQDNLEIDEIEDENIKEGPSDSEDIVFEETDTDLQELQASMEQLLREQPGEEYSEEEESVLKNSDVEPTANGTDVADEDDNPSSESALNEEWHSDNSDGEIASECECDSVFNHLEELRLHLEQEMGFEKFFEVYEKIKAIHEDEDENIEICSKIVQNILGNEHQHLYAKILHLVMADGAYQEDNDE
# [3] = target: T2, Serine/threonine-protein kinase Nek1 (Homo sapiens); settings: at 1 µM
# [4] = target: T3, Serine/threonine-protein kinase Nek2 (Homo sapiens) (UniProt P51955); settings: at 0.1 µM
# T3 sequence (whole entry): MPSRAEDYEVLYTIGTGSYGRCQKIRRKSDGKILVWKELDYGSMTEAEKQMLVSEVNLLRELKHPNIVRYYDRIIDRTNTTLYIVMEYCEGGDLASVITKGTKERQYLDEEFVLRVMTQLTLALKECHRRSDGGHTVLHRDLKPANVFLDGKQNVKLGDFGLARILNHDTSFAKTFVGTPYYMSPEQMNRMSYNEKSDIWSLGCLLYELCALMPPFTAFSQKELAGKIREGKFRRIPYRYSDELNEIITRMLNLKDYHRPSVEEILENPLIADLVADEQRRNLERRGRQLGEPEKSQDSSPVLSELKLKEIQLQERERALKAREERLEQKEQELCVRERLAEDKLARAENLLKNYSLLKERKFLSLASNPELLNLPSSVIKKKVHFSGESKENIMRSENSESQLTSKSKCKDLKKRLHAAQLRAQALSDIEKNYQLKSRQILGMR
# [5] = target: T3, Serine/threonine-protein kinase Nek2 (Homo sapiens); settings: at 1 µM
# [6] = target: Serine/threonine-protein kinase Nek6 (Homo sapiens) (UniProt Q9HC98); settings: at 0.1 µM
# Sequence of Serine/threonine-protein kinase Nek6 (Homo sapiens) (Q9HC98 whole entry): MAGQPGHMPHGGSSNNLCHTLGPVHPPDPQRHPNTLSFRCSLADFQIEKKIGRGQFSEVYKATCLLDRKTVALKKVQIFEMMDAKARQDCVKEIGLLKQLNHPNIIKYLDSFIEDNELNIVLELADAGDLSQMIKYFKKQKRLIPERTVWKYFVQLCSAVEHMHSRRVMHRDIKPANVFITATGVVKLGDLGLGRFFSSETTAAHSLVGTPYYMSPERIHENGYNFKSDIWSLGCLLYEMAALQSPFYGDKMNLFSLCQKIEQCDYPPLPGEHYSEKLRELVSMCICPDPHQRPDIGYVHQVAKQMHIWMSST
# [7] = target: Serine/threonine-protein kinase Nek6 (Homo sapiens) (UniProt Q9HC98); settings: at 1 µM
# [8] = target: Serine/threonine-protein kinase Nek7 (Homo sapiens) (UniProt Q8TDX7); settings: at 0.1 µM
# Sequence of Serine/threonine-protein kinase Nek7 (Homo sapiens) (Q8TDX7 whole entry, looked up): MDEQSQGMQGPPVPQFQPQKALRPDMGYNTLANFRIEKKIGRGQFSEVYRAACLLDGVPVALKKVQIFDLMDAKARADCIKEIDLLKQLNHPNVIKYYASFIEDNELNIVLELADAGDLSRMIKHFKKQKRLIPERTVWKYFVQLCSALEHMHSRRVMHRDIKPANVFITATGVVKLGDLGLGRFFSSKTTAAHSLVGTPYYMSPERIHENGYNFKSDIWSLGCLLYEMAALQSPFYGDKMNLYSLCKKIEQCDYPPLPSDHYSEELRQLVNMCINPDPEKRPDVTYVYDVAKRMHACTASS
# [9] = target: Serine/threonine-protein kinase Nek7 (Homo sapiens) (UniProt Q8TDX7); settings: at 1 µM
# [10] = target: T4, Serine/threonine-protein kinase Nek9 (Homo sapiens) (UniProt Q8TD19); settings: at 0.1 µM
# T4 sequence (whole entry): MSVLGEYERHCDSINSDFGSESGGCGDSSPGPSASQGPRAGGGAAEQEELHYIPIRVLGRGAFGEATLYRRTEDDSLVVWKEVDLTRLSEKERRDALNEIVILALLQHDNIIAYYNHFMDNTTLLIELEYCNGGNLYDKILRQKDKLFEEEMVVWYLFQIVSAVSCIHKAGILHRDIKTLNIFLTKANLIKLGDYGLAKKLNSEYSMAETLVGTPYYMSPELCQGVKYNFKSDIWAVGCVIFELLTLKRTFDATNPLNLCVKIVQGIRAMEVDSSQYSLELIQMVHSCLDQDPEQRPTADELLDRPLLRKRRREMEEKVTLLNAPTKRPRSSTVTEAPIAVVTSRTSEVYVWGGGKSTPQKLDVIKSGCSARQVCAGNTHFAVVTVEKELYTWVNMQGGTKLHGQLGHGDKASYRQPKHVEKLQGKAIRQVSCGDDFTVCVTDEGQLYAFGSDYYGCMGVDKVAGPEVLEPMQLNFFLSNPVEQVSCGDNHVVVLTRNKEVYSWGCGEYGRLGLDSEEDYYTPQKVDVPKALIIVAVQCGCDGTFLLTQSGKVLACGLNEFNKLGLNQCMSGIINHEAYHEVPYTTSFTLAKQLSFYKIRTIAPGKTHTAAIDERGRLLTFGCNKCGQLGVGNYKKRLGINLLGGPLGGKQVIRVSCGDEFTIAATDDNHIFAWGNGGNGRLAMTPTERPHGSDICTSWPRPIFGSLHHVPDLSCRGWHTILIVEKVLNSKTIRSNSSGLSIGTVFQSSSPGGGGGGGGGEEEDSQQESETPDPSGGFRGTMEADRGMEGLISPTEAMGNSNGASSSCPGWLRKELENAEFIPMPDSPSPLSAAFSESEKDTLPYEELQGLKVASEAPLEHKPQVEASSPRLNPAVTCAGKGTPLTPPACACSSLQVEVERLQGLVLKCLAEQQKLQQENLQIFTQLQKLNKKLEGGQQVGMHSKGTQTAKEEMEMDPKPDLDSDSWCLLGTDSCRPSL
# [11] = target: T4, Serine/threonine-protein kinase Nek9 (Homo sapiens); settings: at 1 µM
# [12] = target: Serine/threonine-protein kinase PLK1 (Homo sapiens) (UniProt P53350); settings: at 0.1 µM
# Sequence of Serine/threonine-protein kinase PLK1 (Homo sapiens) (P53350 whole entry): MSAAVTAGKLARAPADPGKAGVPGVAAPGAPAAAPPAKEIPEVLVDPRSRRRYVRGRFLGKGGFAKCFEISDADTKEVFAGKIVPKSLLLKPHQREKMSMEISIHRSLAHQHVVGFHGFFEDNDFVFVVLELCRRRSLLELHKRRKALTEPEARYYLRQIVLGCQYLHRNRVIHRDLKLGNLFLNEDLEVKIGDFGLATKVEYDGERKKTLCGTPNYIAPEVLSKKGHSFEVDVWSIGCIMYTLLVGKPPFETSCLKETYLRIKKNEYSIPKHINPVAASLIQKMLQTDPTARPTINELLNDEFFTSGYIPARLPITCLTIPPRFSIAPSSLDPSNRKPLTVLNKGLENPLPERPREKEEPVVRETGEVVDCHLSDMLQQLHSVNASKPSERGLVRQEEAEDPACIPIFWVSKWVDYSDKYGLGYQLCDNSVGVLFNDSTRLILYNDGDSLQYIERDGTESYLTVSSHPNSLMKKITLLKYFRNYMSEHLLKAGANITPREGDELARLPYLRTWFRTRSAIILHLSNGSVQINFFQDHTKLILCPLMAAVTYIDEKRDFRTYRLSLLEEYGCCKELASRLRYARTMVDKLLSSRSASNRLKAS
# [13] = target: Serine/threonine-protein kinase PLK1 (Homo sapiens) (UniProt P53350); settings: at 1 µM
# [14] = target: T5, Dual specificity protein kinase TTK (Homo sapiens) (UniProt P33981); settings: at 0.1 µM
# T5 sequence (whole entry): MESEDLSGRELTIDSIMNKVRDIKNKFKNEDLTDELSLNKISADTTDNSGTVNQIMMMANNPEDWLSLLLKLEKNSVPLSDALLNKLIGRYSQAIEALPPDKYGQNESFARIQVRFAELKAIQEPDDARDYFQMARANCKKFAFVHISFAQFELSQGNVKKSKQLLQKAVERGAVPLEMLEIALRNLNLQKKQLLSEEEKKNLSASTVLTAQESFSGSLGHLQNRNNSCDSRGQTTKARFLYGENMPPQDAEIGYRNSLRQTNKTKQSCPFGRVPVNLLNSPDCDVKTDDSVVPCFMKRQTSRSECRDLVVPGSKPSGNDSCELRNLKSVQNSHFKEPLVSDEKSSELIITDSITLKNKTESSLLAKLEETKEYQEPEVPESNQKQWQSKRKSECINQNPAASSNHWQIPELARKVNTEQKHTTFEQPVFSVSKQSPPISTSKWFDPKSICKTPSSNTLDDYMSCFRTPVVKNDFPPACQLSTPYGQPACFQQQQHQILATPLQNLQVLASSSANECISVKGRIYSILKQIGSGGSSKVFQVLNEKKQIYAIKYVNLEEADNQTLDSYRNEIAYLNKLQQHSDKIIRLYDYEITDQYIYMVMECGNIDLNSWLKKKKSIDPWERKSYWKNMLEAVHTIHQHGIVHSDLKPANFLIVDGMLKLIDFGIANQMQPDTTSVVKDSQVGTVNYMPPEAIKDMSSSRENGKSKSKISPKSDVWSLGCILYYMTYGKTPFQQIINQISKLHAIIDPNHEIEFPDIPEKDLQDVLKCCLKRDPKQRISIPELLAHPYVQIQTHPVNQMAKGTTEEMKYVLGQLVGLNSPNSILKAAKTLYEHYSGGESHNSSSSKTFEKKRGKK
# [15] = test system: T6, Receptor-type tyrosine-protein kinase FLT3 (Homo sapiens), P36888 [D835Y]; settings: at 1 µM
# T6 sequence (whole entry): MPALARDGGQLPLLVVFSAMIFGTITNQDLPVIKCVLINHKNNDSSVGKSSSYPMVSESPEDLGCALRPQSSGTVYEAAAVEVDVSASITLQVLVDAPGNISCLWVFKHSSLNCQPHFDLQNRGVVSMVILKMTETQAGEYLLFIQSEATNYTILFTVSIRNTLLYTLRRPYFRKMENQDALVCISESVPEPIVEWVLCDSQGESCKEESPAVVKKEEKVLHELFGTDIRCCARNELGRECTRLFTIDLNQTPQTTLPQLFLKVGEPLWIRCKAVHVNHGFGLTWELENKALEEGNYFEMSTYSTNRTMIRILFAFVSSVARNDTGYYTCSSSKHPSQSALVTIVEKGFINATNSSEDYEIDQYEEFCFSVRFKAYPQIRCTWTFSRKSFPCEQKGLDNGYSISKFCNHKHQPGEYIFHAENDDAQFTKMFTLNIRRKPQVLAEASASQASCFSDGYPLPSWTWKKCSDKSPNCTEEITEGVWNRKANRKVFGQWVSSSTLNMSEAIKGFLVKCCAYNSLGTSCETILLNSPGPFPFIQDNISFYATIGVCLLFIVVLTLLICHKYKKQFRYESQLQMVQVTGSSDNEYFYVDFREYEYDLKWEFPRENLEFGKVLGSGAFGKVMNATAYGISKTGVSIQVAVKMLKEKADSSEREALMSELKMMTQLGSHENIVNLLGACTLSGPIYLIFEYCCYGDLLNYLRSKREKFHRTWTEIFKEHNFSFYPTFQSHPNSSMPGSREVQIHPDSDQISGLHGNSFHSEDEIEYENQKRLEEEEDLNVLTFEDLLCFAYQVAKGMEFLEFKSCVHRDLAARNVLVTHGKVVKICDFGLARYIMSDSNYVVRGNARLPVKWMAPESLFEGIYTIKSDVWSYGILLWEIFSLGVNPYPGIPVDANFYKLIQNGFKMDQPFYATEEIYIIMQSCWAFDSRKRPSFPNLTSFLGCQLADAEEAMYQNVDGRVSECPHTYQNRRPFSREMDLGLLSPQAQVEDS
# [16] = target: Vascular endothelial growth factor receptor 3 (Homo sapiens) (UniProt P35916); settings: at 0.1 µM
# Sequence of Vascular endothelial growth factor receptor 3 (Homo sapiens) (P35916 whole entry): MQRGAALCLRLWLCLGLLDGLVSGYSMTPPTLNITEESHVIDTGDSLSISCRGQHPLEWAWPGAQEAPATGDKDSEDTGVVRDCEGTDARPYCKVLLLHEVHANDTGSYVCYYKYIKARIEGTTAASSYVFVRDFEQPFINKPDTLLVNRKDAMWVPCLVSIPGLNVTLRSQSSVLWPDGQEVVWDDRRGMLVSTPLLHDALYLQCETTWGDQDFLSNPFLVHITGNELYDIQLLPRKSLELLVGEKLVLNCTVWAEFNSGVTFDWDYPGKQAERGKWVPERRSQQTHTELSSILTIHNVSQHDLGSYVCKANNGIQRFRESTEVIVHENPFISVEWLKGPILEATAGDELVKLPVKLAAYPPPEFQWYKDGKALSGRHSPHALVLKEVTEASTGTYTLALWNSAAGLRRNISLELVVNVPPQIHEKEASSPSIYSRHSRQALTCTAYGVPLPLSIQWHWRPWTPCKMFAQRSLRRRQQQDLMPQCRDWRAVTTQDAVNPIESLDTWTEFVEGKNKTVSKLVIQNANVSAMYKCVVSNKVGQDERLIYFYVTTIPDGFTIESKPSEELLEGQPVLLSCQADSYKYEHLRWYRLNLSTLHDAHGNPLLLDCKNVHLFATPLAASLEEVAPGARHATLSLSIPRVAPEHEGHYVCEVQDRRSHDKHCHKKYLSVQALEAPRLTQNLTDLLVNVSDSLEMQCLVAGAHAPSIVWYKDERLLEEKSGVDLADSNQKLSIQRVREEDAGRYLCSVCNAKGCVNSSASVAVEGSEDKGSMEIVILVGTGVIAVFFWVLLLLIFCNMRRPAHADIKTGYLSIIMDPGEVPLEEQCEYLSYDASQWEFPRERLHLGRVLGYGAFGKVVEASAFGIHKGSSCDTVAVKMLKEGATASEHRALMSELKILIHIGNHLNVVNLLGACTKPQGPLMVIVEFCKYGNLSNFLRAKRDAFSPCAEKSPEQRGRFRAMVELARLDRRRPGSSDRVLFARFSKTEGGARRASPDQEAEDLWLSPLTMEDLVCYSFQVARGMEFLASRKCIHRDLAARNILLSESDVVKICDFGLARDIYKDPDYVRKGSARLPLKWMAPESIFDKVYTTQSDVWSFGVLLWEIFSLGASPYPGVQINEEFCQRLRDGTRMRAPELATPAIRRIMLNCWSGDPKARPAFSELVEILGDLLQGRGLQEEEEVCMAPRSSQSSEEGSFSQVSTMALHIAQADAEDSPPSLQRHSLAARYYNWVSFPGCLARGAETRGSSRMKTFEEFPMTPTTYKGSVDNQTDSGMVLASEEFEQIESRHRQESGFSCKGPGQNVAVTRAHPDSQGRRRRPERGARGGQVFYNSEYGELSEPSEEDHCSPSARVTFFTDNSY
# [17] = target: Vascular endothelial growth factor receptor 3 (Homo sapiens) (UniProt P35916); settings: at 1 µM
# [18] = target: Macrophage colony-stimulating factor 1 receptor (Homo sapiens) (UniProt P07333); settings: at 0.1 µM
# Sequence of Macrophage colony-stimulating factor 1 receptor (Homo sapiens) (P07333 whole entry): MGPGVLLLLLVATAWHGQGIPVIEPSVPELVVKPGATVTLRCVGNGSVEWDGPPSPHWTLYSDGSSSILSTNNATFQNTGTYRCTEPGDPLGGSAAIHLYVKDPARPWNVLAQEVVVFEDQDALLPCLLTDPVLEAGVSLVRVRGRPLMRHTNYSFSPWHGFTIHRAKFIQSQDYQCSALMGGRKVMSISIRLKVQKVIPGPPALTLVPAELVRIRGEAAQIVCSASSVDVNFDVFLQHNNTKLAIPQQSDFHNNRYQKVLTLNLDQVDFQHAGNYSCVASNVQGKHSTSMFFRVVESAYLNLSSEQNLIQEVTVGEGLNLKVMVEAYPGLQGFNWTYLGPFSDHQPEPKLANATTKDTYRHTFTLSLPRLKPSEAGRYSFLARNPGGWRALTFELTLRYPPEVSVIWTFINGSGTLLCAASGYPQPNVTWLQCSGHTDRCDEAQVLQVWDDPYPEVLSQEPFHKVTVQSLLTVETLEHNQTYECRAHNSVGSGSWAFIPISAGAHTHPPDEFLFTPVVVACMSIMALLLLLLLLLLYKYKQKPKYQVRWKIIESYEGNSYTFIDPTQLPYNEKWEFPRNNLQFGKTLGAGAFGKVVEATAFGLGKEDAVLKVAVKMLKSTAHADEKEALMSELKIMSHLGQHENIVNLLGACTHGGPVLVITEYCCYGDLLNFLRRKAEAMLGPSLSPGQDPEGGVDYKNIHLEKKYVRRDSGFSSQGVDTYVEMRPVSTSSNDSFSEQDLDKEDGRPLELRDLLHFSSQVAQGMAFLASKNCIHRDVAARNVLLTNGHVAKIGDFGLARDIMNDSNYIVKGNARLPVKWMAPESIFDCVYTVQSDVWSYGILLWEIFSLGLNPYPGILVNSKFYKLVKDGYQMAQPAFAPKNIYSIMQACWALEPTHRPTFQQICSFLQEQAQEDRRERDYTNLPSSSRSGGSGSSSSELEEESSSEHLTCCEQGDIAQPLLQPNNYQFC
# [19] = target: Macrophage colony-stimulating factor 1 receptor (Homo sapiens) (UniProt P07333); settings: at 1 µM
# [20] = target: Tyrosine-protein kinase Fyn (Homo sapiens) (UniProt P06241); settings: at 0.1 µM
# Sequence of Tyrosine-protein kinase Fyn (Homo sapiens) (P06241 2-537 limits assumed): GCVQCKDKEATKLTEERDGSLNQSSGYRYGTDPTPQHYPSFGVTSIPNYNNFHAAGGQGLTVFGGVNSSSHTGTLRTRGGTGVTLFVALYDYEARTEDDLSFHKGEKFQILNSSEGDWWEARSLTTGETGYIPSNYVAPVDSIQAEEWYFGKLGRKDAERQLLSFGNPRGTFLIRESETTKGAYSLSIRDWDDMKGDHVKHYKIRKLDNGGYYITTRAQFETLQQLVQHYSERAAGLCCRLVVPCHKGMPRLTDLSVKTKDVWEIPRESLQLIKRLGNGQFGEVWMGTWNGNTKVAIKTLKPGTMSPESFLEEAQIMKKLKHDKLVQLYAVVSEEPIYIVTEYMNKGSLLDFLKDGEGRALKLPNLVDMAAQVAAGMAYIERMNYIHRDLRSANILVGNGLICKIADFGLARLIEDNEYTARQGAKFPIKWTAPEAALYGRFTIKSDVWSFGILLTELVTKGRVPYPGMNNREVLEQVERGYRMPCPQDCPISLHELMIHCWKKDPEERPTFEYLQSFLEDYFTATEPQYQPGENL
SMILES,inhibition [1],inhibition [2],inhibition [3],inhibition [4],inhibition [5],inhibition [6],inhibition [7],inhibition [8],inhibition [9],inhibition [10],inhibition [11],inhibition [12],inhibition [13],inhibition [14],inhibition [15],inhibition [16],inhibition [17] [%],inhibition [18],inhibition [19],inhibition [20]
CN1CCC(C(=O)Nc2n[nH]c3nc(-c4ccc(O)cc4)c(Br)cc23)CC1,9.87% and 4.68%,2.56% and 2.33%,5.56% and 3.3%,4.35% and 2.88%,2.67% and 2.08%,3.12% and 2.62%,6.77% and 0.79%,7.02% and 1.88%,10% and 8.97%,9.98% and 4.62%,13.7% and 6.47%,6% and 2.01%,2.87% and 3.17%,16.1% and 0.86%,1.05% and 6.99%,-8.86% and 1.93%,2.2,-1.7% and 0.14%,0.92% and 5.04%,0.13% and 0.97%
CS(=O)(=O)CCNCc1ccoc1-c1ccc2ncnc(Nc3ccc(OCc4ccccc4)cc3)c2c1,0.42%,0.71%,2.1%,1.71%,0.9%,1.71%,0.7%,0.9%,1.09%,-0.36%,1.8%,2.42%,3.33%,3.38%,2.16%,2.25%,2.83,-0.38%,6.09%,1.81%
